Measurements: PubChem BioAssay AID1159580 (chemical genetic matrix, 2015)
About 2,000 (36%) of roughly 5,500 compounds were called active. Another 18% or so got no clear call; they are omitted. Rule as the data show it: active = normalized growth mostly below about 0.91 (no sharp cut-off); inconclusive = no clear call, values can overlap the other calls; inactive = mostly above about 0.92. Some of the results follow.

Assay: chemical genetic growth profiling, strain panel (AID 1159580);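 also: tested at 20 µM; growth read once vehicle control cultures reached saturation at 30 °C; 1 = growth at the plate median or of vehicle wells; lower values mean less growth of the strain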
Conditions: S. cerevisiae deletion strains, growth OD

Measured: normalized growth

Cc1cc(OC(=O)N2CCCCC2)c(C(C)C)cc1[N+](C)(C)C
inactive: locus YAL021C, strain ccr4, stronger effect = lower value 0.994 | locus YAL026C, strain drs2, stronger effect = lower value 1.03 | locus YAL030W, strain snc1, stronger effect = lower value 1.01 | locus YBL061C, strain skt5, stronger effect = lower value 1.01 | locus YBR009C, strain hhf1, stronger effect = lower value 0.992 | locus YBR023C, strain chs3, stronger effect = lower value 1.01 | locus YBR171W, strain sec66, stronger effect = lower value 1.01 | locus YBR231C, strain swc5, stronger effect = lower value 1.02 | locus YBR279W, strain paf1, stronger effect = lower value 1.01 | locus YCL011C, strain gbp2, stronger effect = lower value 0.998 | locus YCL016C, strain dcc1, stronger effect = lower value 0.987 | locus YCL069W, strain vba3, stronger effect = lower value 1 | locus YCR088W, strain abp1, stronger effect = lower value 1.01 | locus YDL005C, strain med2, stronger effect = lower value 1.02 | locus YDL040C, strain nat1, stronger effect = lower value 1.01 | locus YDR001C, strain nth1, stronger effect = lower value 1.01 | locus YDR069C, strain doa4, stronger effect = lower value 1.03 | locus YDR137W, strain rgp1, stronger effect = lower value 1.03 | locus YDR159W, strain sac3, stronger effect = lower value 1.06 | locus YDR195W, strain ref2 0.997 | locus YDR297W, strain sur2, stronger effect = lower value 1.01 | locus YDR334W, strain swr1, stronger effect = lower value 1 | locus YDR335W, strain msn5, stronger effect = lower value 1.01 | locus YDR392W, strain spt3, stronger effect = lower value 0.995 | locus YEL003W, strain gim4, stronger effect = lower value 1.01 | locus YEL037C, strain rad23, stronger effect = lower value 1 | locus YEL061C, strain CIN8 (second series), stronger effect = lower value 1.01 | locus YER015W, strain faa2, stronger effect = lower value 1 | locus YER016W, strain bim1, stronger effect = lower value 1.01 | locus YER111C, strain swi4, stronger effect = lower value 1.01 | locus YER155C, strain BEM2 (second series), stronger effect = lower value 0.998 | locus YFR010W, strain ubp6, stronger effect = lower value 1.02 | locus YGL167C, strain pmr1, stronger effect = lower value 1.01 | locus YGL173C, strain kem1, stronger effect = lower value 1.02 | locus YGL227W, strain vid30, stronger effect = lower value 0.999 | locus YGL240W, strain doc1, stronger effect = lower value 1.02 | locus YGL253W, strain hxk2, stronger effect = lower value 1.01 | locus YHR013C, strain ard1, stronger effect = lower value 0.995 | locus YHR027C, strain rpn1, stronger effect = lower value 1.01 | locus YHR030C, strain SLT2, stronger effect = lower value 1 | locus YHR079C, strain IRE1, stronger effect = lower value 1.01 | locus YHR142W, strain chs7, stronger effect = lower value 0.986 | locus YJL092W, strain hpr5, stronger effect = lower value 1.01 | locus YJL095W, strain BCK1 (second series), stronger effect = lower value 1 | locus YJL095W, strain BCK1, stronger effect = lower value 1.01 | locus YJL115W, strain asf1, stronger effect = lower value 1.02 | locus YJL129C, strain trk1, stronger effect = lower value 1.03 | locus YJL154C, strain vps35, stronger effect = lower value 1.01 | locus YJL164C, strain tpk1, stronger effect = lower value 1 | locus YJL166W, strain qcr8, stronger effect = lower value 1.05 | locus YJR066W, strain TOR1, stronger effect = lower value 0.911 | locus YKL160W, strain elf1, stronger effect = lower value 0.988 | locus YKR026C, strain gcn3, stronger effect = lower value 1 | locus YKR091W, strain srl3, stronger effect = lower value 1 | locus YLL001W, strain dnm1, stronger effect = lower value 1 | locus YLL026W, stronger effect = lower value 1.03 | locus YLL041C, strain sdh2, stronger effect = lower value 1.03 | locus YLR027C, strain aat2, stronger effect = lower value 1.01 | locus YLR113W, strain HOG1, stronger effect = lower value 1 | locus YLR221C, strain rsa3, stronger effect = lower value 1.01 | locus YLR258W, strain gsy2, stronger effect = lower value 0.987 | locus YLR262C, strain YPT6 (second series), stronger effect = lower value 1.03 | locus YLR320W, strain mms22, stronger effect = lower value 1.02 | locus YLR342W, strain FKS1, stronger effect = lower value 1.01 | locus YLR357W, strain rsc2, stronger effect = lower value 1.06 | locus YLR370C, strain arc18, stronger effect = lower value 0.989 | locus YLR384C, strain iki3, stronger effect = lower value 0.999 | locus YML120C, strain ndi1, stronger effect = lower value 1 | locus YMR058W, strain fet3, stronger effect = lower value 1.02 | locus YMR125W, strain sto1, stronger effect = lower value 1.01 | locus YMR129W, stronger effect = lower value 1.01 | locus YMR205C, strain PFK2, stronger effect = lower value 1.02 | locus YMR231W, strain pep5, stronger effect = lower value 1.01 | locus YNL071W, strain lat1, stronger effect = lower value 1.01 | locus YNL183C, strain NPR1, stronger effect = lower value 0.949 | locus YNL209W, strain ssb2, stronger effect = lower value 1 | locus YNL248C, strain rpa49, stronger effect = lower value 1.02 | locus YNL322C, strain KRE1 (second series), stronger effect = lower value 1 | locus YNR049C, strain mso1, stronger effect = lower value 1.01 | locus YOR001W, strain rrp6, stronger effect = lower value 1.04 | locus YOR070C, strain gyp1, stronger effect = lower value 1 | locus YOR080W, strain dia2, stronger effect = lower value 1.01 | locus YOR083W, strain WHI5, stronger effect = lower value 0.975 | locus YOR106W, strain vam3, stronger effect = lower value 0.99 | locus YOR231W, strain MKK1, stronger effect = lower value 0.999 | locus YOR265W, strain rbl2, stronger effect = lower value 0.98 | locus YOR270C, strain vph1, stronger effect = lower value 1.08 | locus YOR290C, strain snf2, stronger effect = lower value 0.988 | locus YPL051W, strain arl3, stronger effect = lower value 1.01 | locus YPL078C, strain atp4, stronger effect = lower value 0.99 | locus YPL106C, strain sse1, stronger effect = lower value 1.01 | locus YPL240C, strain hsp82, stronger effect = lower value 1.01 | locus YPL256C, strain CLN2, stronger effect = lower value 0.978
